Data taken from ChEMBL document CHEMBL1157539, “Thousands of chemical starting points for antimalarial lead identification” (Nature, 2010).

How the values were obtained:
Format in all cases: functional
[1] = test system: Plasmodium falciparum; experiment: GSK_TCMDC: Inhibition of Plasmodium falciparum 3D7 in whole red blood cells, using parasite LDH activity as an index of growth. Test compounds present at 2uM
[2] = test system: Plasmodium falciparum; experiment: GSK_TCMDC: Inhibition of Plasmodium falciparum Dd2 in whole red blood cells, using parasite LDH activity as an index of growth. Test compounds present at 2uM
[3] = test system: HepG2; experiment: GSK_TCMDC: Percent inhibition of human HepG2 cell line. Test compounds present at 10uM.

| Structure (SMILES) | Inhibition [1] [%] | Inhibition [2] [%] | Inhibition [3] [%] |
| --- | --- | --- | --- |
| COc1ccc2c(NN=Cc3ccccc3)ccnc2c1 | 100 | 98 | 18 |
| COc1ccc(C(C(=O)NC2CCN(C[C@H](O)c3ccnc4ccc(OC)cc34)CC2)N2CCN(c3ccc(Cl)c(Cl)c3)CC2)cc1 (stereo partly specified) | 100 | 79 | 12 |
| O=C(NCCN1CCCC1)c1cccc(-c2ccc(-c3nc4ccccc4[nH]3)cc2)c1 | 100 | 36 | 20 |
| CN1CCN(CCCN(Cc2csc(-c3ccc(CNCc4ccccc4)cc3)n2)S(=O)(=O)c2ccccc2)CC1.O=C(O)C(F)(F)F | 99 | 78 | 17 |
| CCN(CC)CCNC(=O)c1ccc(NC(=O)c2cn(-c3ccccc3)nc2-c2cccs2)cc1 | 100 | 94 | 30 |
| FC(F)(F)c1ccc2[nH]c(-c3ccc(-c4ccc(CNCCN5CCNCC5)cc4)cc3)nc2c1.O=C(O)C(F)(F)F | 92 | 74 | 13 |
| Cc1ccc(Sc2ccc(NC(=O)CN3CCN(C(=O)c4ccco4)CC3)cc2)cc1C | 92 | 84 | 14 |
| O=C(Nc1ccc(Cl)c(Cl)c1)N[C@H]1CCN(CCCCCNC(=O)C2CC2c2ccc(Cl)c(Cl)c2)C1 (stereo partly specified) | 93 | 8 | 42 |
| COc1ccc2nccc([C@@H](O)CN3CCC(NCCOc4cc(F)cc(F)c4)CC3)c2c1.O=C(O)C(=O)O | 100 | 86 | 10 |
| Cc1cc(CNCCCCCNCc2ccc(Cl)cc2)ccc1O | 98 | 0 | 12 |
| O=C(c1ccc(-c2ccccn2)s1)N1CCc2cc3nccc(N4CCN5CCC[C@H]5C4)c3cc21 | 96 | 49 | 0 |
| CCn1cnc2c(Nc3cccc([N+](=O)[O-])c3)nc(N3CCC(N4CCCCC4)CC3)nc21 | 98 | 35 | 31 |
| Cn1c(N)c(N=O)c(=O)[nH]c1=O | 97 | 82 | 58 |
| CCCN(CCC)CCOc1ccc(C(O)(C#CC(O)(c2ccc(OCCN(CCC)CCC)cc2)c2cccc(Cl)c2)c2cccc(Cl)c2)cc1 (stereo unspecified) | 100 | 98 | 100 |
| Cc1cc(C(=O)N(Cc2ccc(-c3ccc(CNCCc4ccc(S(C)(=O)=O)cc4)cn3)cc2)C(C)CN(C)C)ccc1[N+](=O)[O-].O=C(O)C(F)(F)F (stereo unspecified) | 99 | 46 | 17 |
| Cc1c(S(=O)(=O)Nc2ccc3ccn(CCN(C)C)c3c2)sc2ccc(Cl)cc12.Cl | 98 | 94 | 15 |

| Structure (SMILES) | Inhibition [1] [%] | Inhibition [2] [%] | Inhibition [3] [%] |
| --- | --- | --- | --- |
| Cc1cc(NS(=O)(=O)c2cccc(C(C)N3CCC(N4CCCC4)CC3)c2)ccc1C(C)C (stereo unspecified) | 100 | 53 | 30 |
| Cl.O=S(=O)(Nc1cc2c(cc1O)CCN(C1CCC1)CC2)c1ccc(Oc2ccc(F)cc2)cc1 | 99 | 52 | 20 |
| Nc1nc(N)c2cc(NC(=O)c3ccc(Cl)c(Cl)c3)ccc2n1 | 100 | 83 | 100 |
| COc1ccc(NS(=O)(=O)c2ccccc2Br)cc1N1CCN(C)CC1.Cl | 94 | 3 | 2 |
| COc1ccc(CNCc2ccc(F)cc2)cc1-c1cccc(S(=O)(=O)NCCN2CCCC2)c1.O=C(O)C(F)(F)F | 100 | 54 | 43 |
| c1ccc(OCCOc2ccc(Nc3ccnc4cc5ccccc5cc34)cc2)cc1 | 100 | 96 | 44 |
| CSc1sc(NC(=O)Nc2cccc(C(F)(F)F)c2)cc1C#N | 99 | 46 | 27 |
| O=C(NCCCCN1CCC(c2c[nH]c3ccc(-c4ccccc4)cc23)CC1)c1ccc(-c2ccccc2)cc1.O=C(O)C(=O)O | 97 | 40 | 48 |
| COc1ccc2[nH]cc(C3CCN(CCCCNC(=O)c4ccc(NC(=O)c5ccc(Cl)cc5)cc4)CC3)c2c1 | 98 | 16 | 17 |
| CCN(CCCN1CCCCC1)c1cc(C)nc(Nc2ccc(Cl)cc2C)n1.O=C(O)C(F)(F)F | 95 | 46 | 44 |
| CC(C)c1ccc(NC(=O)c2ccc(C(=O)NC3CCN(CC4CCCCC4)CC3)cc2)cc1.O=C(O)C(F)(F)F | 98 | 5 | 34 |
| C[C@@H](NC(=O)NC(CCN1CCC2(CC1)CN(S(C)(=O)=O)c1ccccc12)c1ccc(Cl)c(Cl)c1)c1ccccc1 (stereo partly specified) | 92 | 88 | 15 |
| CCn1ccc2c(N3CCCS3(=O)=O)cc(C(=O)N[C@@H](Cc3ccccc3)[C@H](O)CNC3CCCCC3)cc21 | 97 | 98 | 0 |
| OC(CNC1CCCCC1)Cn1c2ccccc2c2ccccc21 (stereo unspecified) | 97 | 92 | 11 |
| CCOc1ccc(C2CCN(CCCCNC(=O)c3ccc(NC(=O)c4ccc(Cl)cc4)cc3)CC2)c(OCC)c1.Cl | 100 | 95 | 14 |
| COc1ccc(C=NN=c2cc(C)[nH]c3ccccc23)c2ccccc12 | 99 | 69 | 26 |
